# From PubChem BioAssay AID686979 (National Center for Advancing Translational Sciences (NCATS), 2013)
# “And” between values parts separate entries of the source, which are not always exact repeats. Equal values may be shown once. Hit rate of the full screen: of about 420,000 compounds, about 50,000 (12%) were called active. Another 26% or so got no clear call; they are omitted. The sample holds actives, similar compounds and a random draw of the others, so the mix is not that of the screen. Values without a mark were called inactive. The call rests on the fitted dose curve; in most records, active means well fitted inhibition curve with a large enough effect; inconclusive means small, poorly fitted or top-dose-only effect; inactive means flat fitted curve, though single readings scatter.
# Experiment: qHTS for Inhibitors of human tyrosyl-DNA phosphodiesterase 1 (TDP1): qHTS in cells in presence of CPT; further: nearly all actives have a fitted effect of over 55% in size
# Conditions: chicken DT40 Tdp1-/-;hTDP1 cells + 20 nM CPT, ATP luminescence, 48 h; series mostly up to 46.2 µM; activity change, negative = growth inhibition: at the top concentration
# Procedure, shortened: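 Cell growth measured by CellTiter-Glo luminescence after a minimum 48 h, 37 C compound exposure with 20 nM CPT in Tdp1-knockout DT40 cells stably expressing hTDP1, seeded 400/well; qHTS titration format.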
# On the % scale 0 is the no-effect control and ±100 the full control effect; potency means the concentration at half of the fitted maximal effect.
SMILES,"activity change, negative = growth inhibition",Potency
Cc1ccc(NC(=O)C(=O)NCC(c2cccnc2)N2CCOCC2)cc1 (configuration not stated),-12.9%,–
O=C(Nc1c(Br)cc2c(c1Br)Cc1ccccc1-2)C(F)(F)F,-14%,–
O=S(=O)(Cc1nnnn1-c1ccccc1)c1ccccc1,1.76%,–
CNC(=S)NNC(=O)c1oc2nc(-c3ccccc3)cc(-c3ccco3)c2c1N,-5.83%,–
COc1cccc(OC)c1C(=O)NC(=S)NCc1ccco1,-1.27%,–
CCC1CCCCN1C(=O)CSc1nc2c(c(=O)n(C)c(=O)n2C)n1C (configuration not stated),-19.2%,–
O=C(Nc1cccc2ncccc12)c1ccc(-c2ccc(Cl)cc2Cl)o1,–,20.6 µM (active)
O=C(O)c1ccc2c(=O)n3c(nc2c1)/C(=C/c1ccc(Cl)c([N+](=O)[O-])c1)CC3,8.58%,–
CCOC(=O)C1(Cc2cccc(OC)c2)CCN(C(C)CC(C)(C)O)CC1 (configuration not stated),-9.64%,–
CN(CCOc1ccccc1)C(=O)c1cc(-c2ccco2)nc2ccccc12,–,18.4 µM (active)
O=C(NCCO)C(=O)NCC(c1ccc2c(c1)OCO2)N1CCN(c2ccc(F)cc2)CC1 (configuration not stated),2.47%,–
O=C(N/C(=C\c1ccc([N+](=O)[O-])cc1)C(=O)N1CCCCC1)c1ccco1,1.48%,–
CCC(=O)N(Cc1cc2cc(OC)ccc2[nH]c1=O)c1ccccc1C,-12.5%,–
CCOC(=O)Nc1ccc(S(=O)(=O)N(C)C(C)C)cc1,-9.23%,–
NNC(=O)C1CCCn2c1nc1sc3c(c1c2=O)CCCC3 (configuration not stated),8.97%,–
CCOc1ccc(C2=CC(c3ccccc3)n3ncnc3N2)cc1 (configuration not stated),-29.3%,–
Nc1nc(SCC(=O)NNc2c(Cl)cc(Cl)cc2Cl)n[nH]1,13.5%,–
COc1cccc(NC(=O)C2(C)CCN2Cc2ccccc2Cl)c1 (configuration not stated),–,25.9 µM (active)
CCSc1nnc(SCC(=O)NNC(=O)c2ccccc2F)s1,-10.2%,–
CCCn1c(=O)c2c(C(F)(F)F)cc(-c3cccs3)nc2n(CCC)c1=O,-20.2%,–
COc1ccc(C2CC(c3cccs3)=NN2C(=O)CSc2nnc(N)s2)cc1OC (configuration not stated),2.09%,–

SMILES,"activity change, negative = growth inhibition",Potency
CCOC(=O)c1cnc(-n2nc(C)cc2C)nc1-n1nc(C)cc1C,22.5%,–
CC(CNc1ccc([N+](=O)[O-])c2cccnc12)Nc1c([N+](=O)[O-])cc(C(F)(F)F)cc1[N+](=O)[O-] (configuration not stated),-5.74%,–
CC(=O)Nc1ccc(Nc2ncnc3c2nnn3Cc2ccccc2Cl)cc1,17.7%,–
CC(=O)Nc1ccccc1-c1nc(CNC(=O)c2ccc(Cl)cc2)c(C)o1,-121%,–
O=C(Nc1cc(C(F)(F)F)ccc1Cl)c1ccc2c(c1)CCN2S(=O)(=O)c1ccccc1,–,18.4 µM (active)
COc1cc2nc(N3CCCN(C)CC3)nc(NC3CC3)c2cc1OC,–,7.94 µM (active)
COc1ccccc1NS(=O)(=O)c1ccc(C)c(C(=O)NNC(=O)c2csc(N3CCOCC3)n2)c1,0.108%,–
N#Cc1c(NCCO)ccc([N+](=O)[O-])c1NCCO,7.25%,–
CC1CN(C2CCCCC2)c2nc3c(c(=O)n(C)c(=O)n3C)n2C1 (configuration not stated),-29.8%,–
O=C(OCC(=O)N1CCCCCC1)c1cnc(Cl)c(Cl)c1,-21.8%,–
COCC(=O)N1CCCC(C(=O)c2ccc(C(F)(F)F)cc2)C1 (configuration not stated),-21.2%,–
COCc1[nH]nc2c1C(C1C=CCCC1)C(C#N)=C(N)O2 (configuration not stated),–,13 µM (active)
COc1ccc(CCNC(=O)c2ccc(CS(=O)(=O)c3ccc(Br)cc3)o2)cc1OC,–,20.6 µM (active)
Cc1sc2ncnc(SCC(=O)NC3CCS(=O)(=O)C3)c2c1C (configuration not stated),0.145%,–
N#Cc1ccc(OCC(=O)NC(=O)NC2CCS(=O)(=O)C2)cc1 (configuration not stated),-2.01%,–
O=[N+]([O-])c1ccccc1S(=O)(=O)Nc1cccc2cccnc12,–,794 nM (active) and 3.26 µM (active)
Fc1ccc(-c2nc(Nc3cccc(Cl)c3)nc3c2COc2ccccc2-3)cc1,-23.3%,–
COc1ccc(N(CC(=O)NCCSCc2cccc(Cl)c2)S(C)(=O)=O)cc1,-0.225%,–
COC(=O)C1CCCCN1C(=O)c1ccc(OC2CCN(C(C)=O)CC2)c(OC)c1 (configuration not stated),-5.71%,–
Cc1cccc(N2CC(C)Cn3c2nc2c3c(=O)n(CC(=O)OCc3ccccc3)c(=O)n2C)c1 (configuration not stated),–,23.1 µM (active)
CCOc1ccc(C(CC(=O)O)NC(=O)Cc2ccccc2)cc1OC (configuration not stated),9.07%,–

SMILES,"activity change, negative = growth inhibition",Potency
Cc1noc(C)c1NC(=O)N(C)C[C@@H]1Oc2cc(Br)ccc2S(=O)(=O)N([C@@H](C)CO)C[C@H]1C,-16.2%,–
CCN(CC)c1ccc(C(=O)Nn2c(C)nc3ccccc3c2=O)cc1,-17.4%,–
Cc1ccc(C(=O)N(CC(=O)NC2CCCC2)c2ccc(F)cc2)s1,-1.84%,–
Cc1ccc(NC(=O)c2oc3ccccc3c2C)c([N+](=O)[O-])c1,-17.7%,–
Cc1cccc(NC(=O)c2nnn(-c3cccc(C(F)(F)F)c3)c2N)c1,-0.269%,–
Cc1cc(NC(=O)CCC(=O)N(CC(=O)NC2CCCC2)c2ccc(F)cc2)no1,-7.16%,–
Cc1ccc(N2C(=O)C(CC(=O)Nc3cccc(F)c3)N(CCc3ccncc3)C2=O)cc1 (configuration not stated),-13.6%,–
Cc1ccccc1N1CC(C(=O)Nc2ccc3c(c2)OCO3)CC1=O (configuration not stated),-10.8%,–
CNC(=O)NC(=O)C(OC(=O)c1cccc(S(=O)(=O)N2CCCCC2)c1)c1ccccc1 (configuration not stated),-8.68%,–
O=C(Nc1cccc(S(=O)(=O)Nc2ccc(Cl)cc2)c1)c1ccc2c(c1)OCCO2,–,13 µM (active)
Cc1cccc(Cn2c(SCCO)nc3c2c(=O)n(C)c(=O)n3C)c1,–,25.9 µM (active)
CSc1nsc(SCC(=O)Nc2cc(C(=O)O)ccc2C)n1,-9.95%,–
CCCCNC(=O)c1ccc(-n2c(=S)[nH]c3ccccc3c2=O)cc1,-3.14%,–
CC1CN/C(=C\C(=O)c2ccc(Br)cc2)C(=O)N1 (configuration not stated),-28%,–
COc1ccc(CC(=O)OC(C)C(=O)Nc2ccc(S(N)(=O)=O)cc2)cc1 (configuration not stated),1.71%,–
CCOc1ccc(Br)cc1S(=O)(=O)Nc1ccc(S(=O)(=O)Nc2cc(C)on2)cc1,7.48%,–
Cc1cc(NC(=O)C(C)N2C(=O)c3ccccc3S2(=O)=O)no1 (configuration not stated),13%,–
N#Cc1c(-c2ccccc2)c(-c2ccccc2)n[nH]c1=O,-27.2%,–
Cc1cc(Nc2ccc(N3CCOCC3)cc2)c2cccc(C)c2n1,-17.3%,–
CCCOc1ccccc1-c1nc(SCCC(=O)O)n[nH]1,-8.61%,–
